In PubChem BioAssay AID1794808 (University of Kansas High Throughput Screening Laboratory, 2022) one finds inhibition data, which are given here for 30 compounds.

Several values for one entry are separate records, joined by “and”; a condition that tells them apart may be missing. Identical values can stand only once. The campaign covered roughly 210,000 compounds. About 520 (0.25%) were called active. The entries come from a sample that favours actives as a whole. Values without a mark were called inactive. Rule as the data show it: active = inhibition above about 50%; inactive = the rest.

The test system of the test is Plasmodium falciparum apicoplast DNA polymerase (apPOL). As to the kind of experiment: Pf-apPOL inhibitors, biochemical, fluorescence (AID 1794808). Conditions: Recombinant Pf-apPOL, molecular beacon fluorescence, 1.5 h; at 10 µM; stronger effect = higher value.
A word on the inhibition: it is the drop in the measured response relative to a control, in per cent. On to `CC12CC3(C)CC(C)(C1)CC(C(=O)Nc1ccc(F)c(Cl)c1)(C2)C3`, for which the inhibition is -2.2%. With `COc1ccc(-c2cn3c4c(=O)n(C)c(=O)n(C)c4nc3n2CCO)cc1`, the inhibition is -0.7%. On to `COc1ccccc1C(=O)Oc1ccc2c(c1)OC(=Cc1cccc(OC)c1OC)C2=O`, for which the inhibition was -1.8%. `O=C(Nc1ccc(-c2nc3ccccc3[nH]2)cc1)c1cccc(F)c1`: the inhibition is -15.5%.

`Cc1nc(C(C)C)nc2c1CCC(=O)N2CCCN1CCOCC1`: the inhibition is 4%. Regarding `COc1cc(/C=c2\sc3nc(-c4ccc(Cl)cc4)nn3c2=O)cc(OC)c1OC`, the inhibition was 3.7%. Take `CN1/C(=C/C(=O)c2ccc(I)cc2)Sc2ccccc21`: the inhibition was -77.1%. Under `NC(COc1ccc(Cl)cc1)=NOC(=O)c1ccsc1` stands -6.2%; under `O=c1c(O)c(Br)ccc2c(Br)c(O)c(O)c(O)c12`, 99.5% (active). With `O=C(NC1CCCCC1)c1ccccc1NC(=O)C1COc2ccccc2O1` (stereo not given), the inhibition is -3.8%. Regarding `CCCCOc1ccc(S(=O)(=O)N2CCSC2c2ccccc2)cc1` (stereo not given), the inhibition is -1.1%. With `COc1ccccc1OCC(=O)N1CCCCC1CCN1CCCCCC1` (stereo not given), the inhibition was -10.1%. Regarding `CCc1c(C)c2ccc(OCC(C)C)cc2oc1=O`, the inhibition is -2.3%. `O=C(NCCCN1CCOCC1)c1cc2c(=O)oc3ccccc3c2s1`: the inhibition is 1.2%. Under `COc1cc(C(=O)N2CCC(c3noc(-c4cccc(F)c4)n3)CC2)cc(OC)c1OC` stands 0.1%; under `Cc1ccc(Cl)cc1NC(=O)C(=O)NCc1ccccn1`, 0.8% and 0%; under `CCOC(=O)c1ccc(NS(=O)(=O)c2c[nH]c(=O)[nH]c2=O)cc1`, -10.5%. Consider `O=[N+]([O-])c1ccc(C2SCCN2S(=O)(=O)c2ccccc2)cc1` (stereo not given), for which the inhibition is -2.9%.

Regarding `COc1ccc(NC(=O)CCC2CCN(c3cc(NC4CC4)ncn3)CC2)cc1`, the inhibition was 0.2%.

As for `c1ccc(-c2nnc(SCc3nc4ccccc4[nH]3)o2)cc1`, the inhibition is -3%. For the compound `Cc1ccc(-c2ccc(C)cc2N)c(N)c1`, the inhibition is 5.9%. Turning to `CC(=O)N1CCc2sc(S(=O)(=O)N3CCN(c4ccccc4F)CC3)cc2C1`, the inhibition is -5.6%.

`CCC(=O)N1CCC(COc2ccccc2C(=O)N2CCCCC2)CC1`: the inhibition was -0.7%. The result for `O=C(Nc1cccs1)N1CCN(c2ccc(-c3ccco3)nn2)CC1` reads 64.3% (active); that for `COCC(=O)N1CCCCC1c1nncn1CC1CC1` (stereo not given), 3.4%; that for `N/C(=N\OC(=O)CCCc1ccccc1)c1ccc(Cl)cc1`, 5.3%. Take `O=C1CC2(CCN(C(=O)C=Cc3ccccc3)CC2)Oc2ccccc21`: the inhibition was -17.9%. Turning to `CC(C)(C)NC(=O)N1CCC(CNC(=O)C(=O)Nc2cc(F)ccc2F)CC1`, the inhibition was -4.8%. Regarding `O=C(COc1ccc(Cl)cc1)N1CCC(N2CCCCCC2)CC1`, the inhibition is -3.8%. For the compound `O=C(CSc1nnc(NC(=O)c2cc(-c3ccco3)on2)s1)NC1CCCC1`, the inhibition was 60.9% (active).
